The campaign covered roughly 410,000 compounds. About 2,000 (0.49%) were called active. Roughly 8% stayed inconclusive and do not appear here. Calls follow the shape of the full dose curve; tested in HEK293 reporter line. This excerpt belongs to a sample that is enriched for actives.
Assay: qHTS Assay for Foot and Mouth Disease Virus Antivirals: Primary Screen against the MLPCN compound library; also: nearly all actives have a fitted effect of over 55% in size
Details: FMDV antiviral cell-based qHTS; series mostly up to 57.9 µM; activity, negative = inhibition: at the top concentration
Potency is read from the fitted curve at half-maximal effect.

Row | Compound | activity, negative = inhibition | Potency
1 | COc1ccc(C(O)(CC(C)C)C(CN2CCOCC2)c2ccccc2)cc1 (stereo not drawn) | -37.2% (inactive) | –
2 | Cc1ccccc1OCc1n(CC(=O)OC2CC(C)CCC2C(C)C)c2ccccc2[n+]1C (stereo not drawn) | – | 17.8 µM (active)
3 | COc1ccc(C)cc1S(=O)(=O)Nc1ccccc1 | 103% (inactive) | –
4 | O=C(c1ccc(F)cc1)N1CCC(c2nc(-c3ccc(S(=O)(=O)N4CCCC4)cc3)no2)CC1 | -35.1% (inactive) | –
5 | CC(C)(C)n1ncc2c(=O)n(CC(=O)NCc3ccccc3)cnc21 | – | 20 µM (active)
6 | COc1cccc(Oc2cnc(N)nc2-c2ccc(OC)cc2O)c1 | -31.8% (inactive) | –
7 | Cc1ccc(C2=Nc3ccccc3NC(c3ccncc3)=N2)cc1 | -31% (inactive) | –
8 | Cc1ccc(-c2cc(-c3ccccc3)cc(-c3ccccc3)[n+]2-c2ccccc2C(=O)O)cc1 | -33.8% (inactive) | –
9 | Cc1ccc(S(=O)(=O)N2CCN(C(=O)/C=C/c3ccccc3)CC2)cc1C | -31.7% (inactive) | –
10 | COc1ccc(-c2ccc3c(c2)CN(C(=O)C(C)(C)C)Cc2cnnn2-3)cc1 | -30.7% (inactive) | –
11 | COc1ccc(-c2ccc(C(=O)N3CCN(C)CC3)c3occc23)c(C)c1 | -36.9% (inactive) | –
12 | Cc1cccc(/C(N)=N/OC(=O)c2ccc(Cl)cc2Cl)c1 | – | 20 µM (active)
13 | Cc1ccc(C)c(N2CCN(S(=O)(=O)c3cc4c(cc3Cl)NC(=O)CO4)CC2)c1 | -31.6% (inactive) | –
14 | COc1ccc(Cl)cc1NC(=O)CCCS(=O)(=O)c1nc(-c2ccc(OC)c(OC)c2)cc(C(F)(F)F)n1 | – | 28.2 µM (active)
15 | CCc1nnc(NC(=O)CSc2nc(-c3ccccc3)cc(-c3ccc(F)cc3)c2C#N)s1 | 135% (inactive) | –
16 | Cn1c(=O)c2c(SCC(=O)N3CCN(c4ccccc4)CC3)nc(C3CC3)nc2n(C)c1=O | -43.8% (inactive) | –
17 | COC(=O)c1[nH]c2cc(OC)ccc2c1NC(=O)CN1CCN(c2cccc(C)c2)C(C)C1 (stereo not drawn) | -40.9% (inactive) | –
18 | OC[C@@H]1CN(Cc2ccc(Cl)cc2)C[C@H](n2cnc3c(NC4CCCC4)ncnc32)O1 | -33.7% (inactive) | –
19 | O=C(Nc1ccc2nc3n(c(=O)c2c1)CCCCC3)c1cccc(C(F)(F)F)c1 | -36.3% (inactive) | –
20 | CC(C)(C)OC(=O)N1CCC(c2c(C(=O)N3CCN(Cc4ccccc4)CC3)cnn2-c2ccc(Cl)cc2)CC1 | -34% (inactive) | –
21 | CC(C)(C)n1ncc2c(=O)n(CC(=O)Nc3ccc(Cl)cc3)cnc21 | -38.5% (inactive) | –

Row | Compound | activity, negative = inhibition | Potency
22 | Cc1ccc(-c2noc(CCC(=O)NCCN3CCc4ccccc4C3)n2)cc1 | -32.9% (inactive) | –
23 | O=C(CSc1nc2ccccc2c(=O)n1Cc1ccco1)c1ccc(F)cc1 | -32.3% (inactive) | –
24 | CN(C)N(Cc1ccccc1)C(=O)C(O)(c1ccccc1)c1ccccc1 | -30.8% (inactive) | –
25 | CC(C)(C)c1ccc(C(=O)O/N=C(\N)c2ccccc2)cc1 | -71.3% (inactive) | –
26 | CCCN(CCC)CCCNC(=O)C1CCCN(Cc2nc(-c3ccc(Cl)cc3)oc2C)C1 (stereo not drawn) | -26.9% (inactive) | –
27 | Cc1ccccc1C(=O)N/N=C1/SCC(=O)N1Cc1ccc2c(c1)OCO2 | -33.2% (inactive) | –
28 | Cc1cc(N2CCN(C(=O)c3ccco3)CC2)n2nc(-c3cccc(Cl)c3)cc2n1 | – | 22.4 µM (active)
29 | O=C(Nc1ccc(F)cc1F)c1ccc2c(c1)[nH]c(=O)n2Cc1ccc(F)cc1 | -32.6% (inactive) | –
30 | Cc1nc2nc(-c3ccc(Cl)cc3)cn2nc1C | – | 10 µM (active)
31 | Cc1ccc(Nc2nc(N)nc(CN3CCN(c4ccccc4F)CC3)n2)cc1 | -33% (inactive) | –
32 | COc1cccc(-n2c(/C=C\c3ccc(Cl)cc3)nc3ccccc3c2=O)c1 | -32.4% (inactive) | –
33 | Cc1oc(-c2ccc(Cl)cc2)nc1CN1CCCC(C(=O)NCc2cccnc2)C1 (stereo not drawn) | -20.1% (inactive) | –
34 | Cc1ccc(S(=O)(=O)N(C)C)cc1NC(=O)COc1cccc(-n2cnnn2)c1 | -30.7% (inactive) | –
35 | CC(C)(C)c1ccc(C(=O)O/N=C(\N)c2ccccn2)cc1 | -86.1% (inactive) | –
36 | Cc1nn(-c2cccc(Cl)c2)c2c1C(c1ccncc1)C(C#N)=C(N)O2 (stereo not drawn) | -32.2% (inactive) | –
37 | CCc1ccc(OCc2ccc(C(=O)O)o2)cc1 | – | 10 µM (active)
38 | COc1cc(NC(=O)N2CCC3(CC2)Nc2ccccc2-n2cccc23)cc(OC)c1OC | -30.8% (inactive) | –
39 | Cc1nn(C(C)C)c(C)c1CN1CCCC(C(=O)c2cccc(OC(C)C)c2)C1 (stereo not drawn) | -35.4% (inactive) | –
40 | O=C(Nc1ccc(N2CCN(c3ccc(C(F)(F)F)cn3)CC2)nc1)c1cccs1 | -22% (inactive) | –
41 | CCn1c2ccccc2c2cc(NC(=O)COc3ccc(C)c(C)c3)ccc21 | -31.2% (inactive) | –
42 | Fc1ccc(-c2noc(-c3ccc4c(c3)CCO4)n2)cc1 | – | 12.6 µM (active)

Row | Compound | activity, negative = inhibition | Potency
43 | COc1cccc(NC(=O)c2cc3ccccc3oc2=O)c1 | – | 20 µM (active)
44 | COc1ccc(Oc2ncc3nc(-c4ccc(Cl)cc4)c(=O)n(CCC#N)c3n2)cc1 | -30.5% (inactive) | –
45 | CCN(Cc1cc(=O)oc2cc(C)ccc12)c1ccccc1 | -38.6% (inactive) | –
46 | COc1ccccc1[C@]1(C)ON(c2ccccc2C(F)(F)F)C1=O | – | 14.1 µM (active)
47 | COC(=O)C1=C(c2ccc(-c3ccccc3)c(F)c2)C[C@@H]2CC[C@H]1N2C(=O)NC1CCCCC1 | -39.4% (inactive) | –
48 | Cc1ccc(NC(=O)c2cc3ccccc3oc2=O)cc1S(=O)(=O)N(C)C | -86.8% (inactive) | –
49 | Cc1ccc(Cl)c(OCCN2CCc3ccccc3C2)c1 | -34.8% (inactive) | –
50 | O=C1C(C=Nc2ccccc2)=C(O)c2ccccc21 | – | 10 µM (active)
51 | Cc1cc(C)c2sc(N(CCN(C)C)C(=O)c3c(F)cccc3F)nc2c1 | -30.3% (inactive) | –
52 | COc1ccccc1C(CNC(=O)c1ccc(OCc2c(C)noc2C)cc1)N1CCCC1 (stereo not drawn) | -34.6% (inactive) | –
53 | CN(C(=O)OC(C)(C)C)c1ccc(-c2nc3ccccc3s2)cc1 | -100% (inactive) | –
54 | COc1ccc(C)cc1NC(=O)/C=C/c1ccc(OC)c(S(=O)(=O)N2CCOCC2)c1 | -31.7% (inactive) | –
55 | COc1cccc(/C=N/Nc2ccc(C(=O)O)cc2)c1O | -103% (inactive) | –
56 | CCOc1ccc(CN(C)C(=O)c2cc(S(=O)(=O)N3CCCC3)ccc2C)cc1 | -31.9% (inactive) | –
57 | CS(=O)(=O)c1nc(-c2ccc(Br)cc2)cc(-c2ccccc2)c1C#N | – | 25.1 µM (active)
58 | CCOc1ccccc1N1CCN(CC(=O)Nc2ccccc2C(=O)NC2CC2)CC1 | -36.1% (inactive) | –
59 | Cc1cc(C)cc(NC(=S)N2CCN(C(=O)c3ccco3)CC2)c1 | -42.2% (inactive) | –
60 | CCOc1ccc(CCNC(=O)COC(=O)COc2cc(C)cc(C)c2)cc1OCC | -24.7% (inactive) | –
61 | CSc1nc2ccc(NC(=O)c3ccccn3)cc2s1 | – | 15.8 µM (active)
62 | COc1ccc(CN2CCNC(=O)C2CC(=O)N(C)Cc2ccno2)c(F)c1 (stereo not drawn) | -25.3% (inactive) | –
63 | Cc1nc(NC(=O)/C=C/c2ccc(C(C)(C)C)cc2)sc1C(=O)N(C)C | -38.4% (inactive) | –

Source: PubChem BioAssay AID1347131 (National Center for Advancing Translational Sciences (NCATS), 2019)
